Source: the supplement of paper PMC13094657
± gives the standard deviation of the averaged measurements.

Tests used:
[1] = test system: MDA-MB-231; experiment: cell viability relative to vehicle unstimulated control (fraction); higher = more viable cells; conditions: pre-treatment time: 18 h then 24 h IFNg/TNF
[2] = test system: MDA-MB-231; experiment: kynurenine production, fold change vs DMSO IFNg/TNF control; higher = more kynurenine produced (less inhibition); conditions: pre-treatment time: 18 h then 24 h IFNg/TNF
Outline: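 Fold change over cytokine-stimulated vehicle wells on the same plate is the measure used for kynurenine production, averaged across duplicate plates in the first screening round. MDA-MB-231 cells, seeded 24 h beforehand at 7 × 10^4/well in 96-well plates, were pre-treated 18 h with each natural product in 0.1% DMSO and stimulated 24 h at 37°C with IFNγ (1 U/ml) and TNF (6.25 ng/ml). Supernatants were read at 492 nm following trichloroacetic acid and p-dimethylaminobenzaldehyde treatment, against 0–100 μM standards.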
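Wherever cell viability relative to vehicle unstimulated control is given: viability of the cells left after supernatant collection, read with Deep Blue dye added for 4 h, as absorbance at 570 nm minus 600 nm.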

| SMILES | cell viability [1] | kynurenine production [2] |
| --- | --- | --- |
| CCCCCC(=O)O[C@@H]1[C@@H](C)[C@@]2(O)[C@@H](C=C(CO)C[C@]3(O)C(=O)C(C)=C[C@@H]23)[C@@H]2C(C)(C)[C@]12OC(=O)CCCCC [Phorbol 12, 13-Dihexanoate] (compound dose: 10 uM) | 1.05 ± 0.076 | 0.896 ± 0.056 |
| CC1=CC[C@@](O)(C(C)C)CC1 [Terpinen-4-ol] (compound dose: 10 uM) | 1.12 ± 0.0039 | 0.984 ± 0.17 |
| CC(C)=CCCC1(C)CCC2(C)C3CCC4(C)C(C)C(=O)CCC4C3(C)CCC2(C)C1 (stereo not drawn) [Shionone] (compound dose: 10 uM) | 1.02 ± 0.0034 | 0.776 ± 0.11 |
| COC(=O)C1=CO[C@@H](O)[C@@H]2C(CO)=CC[C@H]12 [Genipin] (compound dose: 10 uM) | 1 ± 0.026 | 0.76 ± 0.052 |
| C=CCC(=NOS(=O)(=O)O)S[C@@H]1O[C@H](CO)[C@@H](O)[C@H](O)[C@H]1O (stereo in doubt) [Sinigrin] (compound dose: 10 uM) | 0.933 ± 0.014 | 1.04 ± 0.14 |
| C/C=C(/C)C(=O)O[C@H]1C(C)=C[C@]23C(=O)[C@@H](C=C(COC(C)=O)[C@@H](O)[C@]12O)[C@H]1[C@@H](C[C@H]3C)C1(C)C [20-O-Acetylingenol-3-angelate] (compound dose: 10 uM) | 1.1 ± 0.091 | 0.874 ± 0.053 |
| CC(=O)OC/C=C(\C)CCC=C(C)C [Geranyl acetate] (compound dose: 10 uM) | 1.01 ± 0.065 | 0.882 ± 0.039 |
| C=C(C)[C@H]1CC=C(C)C(=O)C1 [D(+)-carvone] (compound dose: 10 uM) | 1 ± 0.026 | 0.864 ± 0.022 |
| C=C(C)[C@@H]1CC[C@]2(C=O)CC[C@]3(C)[C@H](CC[C@@H]4[C@@]5(C)CC[C@H](O)C(C)(C)[C@@H]5CC[C@]43C)[C@@H]12 [Betulinaldehyde] (compound dose: 10 uM) | 1.005 ± 0.0091 | 0.697 ± 0.12 |
| CC(=O)OC[C@H]1O[C@@H](OC[C@H]2O[C@@H](OC(=O)[C@]34CCC(C)(C)C[C@H]3C3=CC[C@@H]5[C@@]6(C)CC[C@H](O[C@@H]7OC[C@H](O)[C@H](O)[C@H]7O[C@@H]7O[C@H](CO)[C@@H](O)[C@H](O)[C@H]7O)C(C)(C)[C@@H]6CC[C@@]5(C)[C@]3(C)CC4)[C@H](O)[C@@H](O)[C@@H]2O)[C@H](O)[C@@H](O)[C@@H]1O[C@@H]1O[C@@H](C)[C@H](O)[C@@H](O)[C@H]1O [Acanthopanaxoside B] (compound dose: 10 uM) | 1.095 ± 0.0013 | 1.01 ± 0.17 |
| CC(C)(O)CCC(=O)[C@](C)(O)C1[C@H](O)C[C@@]2(C)[C@@H]3CC=C4[C@@H](C[C@H](O)[C@@H](O)C4(C)C)[C@]3(C)C(=O)C[C@]12C (stereo partly drawn) [Cucurbitacin IIb] (compound dose: 10 uM) | 0.943 ± 0.021 | 0.826 ± 0.27 |
| CC1=CC[C@@H](C(C)(C)O)CC1 [α terpineol (mixed)] (compound dose: 10 uM) | 0.977 ± 0.065 | 0.876 ± 0.082 |
| CC1=CCC(C(C)C)=CC1 [γ-Terpinene] (compound dose: 10 uM) | 1.07 ± 0.036 | 0.75 ± 0.53 |
| CC(C)=CCC[C@@](C)(O)[C@H]1CC[C@]2(C)[C@@H]1[C@H](O)C[C@@H]1[C@@]3(C)CC[C@H](O)C(C)(C)[C@@H]3CC[C@]12C [(20R)-Protopanaxadiol] (compound dose: 10 uM) | 0.9532 ± 0.0069 | 0.793 ± 0.14 |
| CC(C)=CCC[C@@H](C)CC=O [Citronellal] (compound dose: 10 uM) | 1.067 ± 0.0084 | 1.22 ± 0.043 |
| C/C1=C\CCC2=C[C@@H](OC2=O)c2c(C)coc2C1 [Linderalactone] (compound dose: 10 uM) | 0.998 | 0.815 ± 0.018 |
| C=C[C@]1(C)CC[C@@H](C(=C)C)C[C@H]1C(=C)C [β-Elemene] (compound dose: 10 uM) | 0.939 ± 0.071 | 0.8 ± 0.11 |
| OCC1=C[C@@H](O)[C@]2(O[C@@H]3O[C@H](CO)[C@@H](O)[C@H](O)[C@H]3O[C@@H]3O[C@H](CO)[C@@H](O)[C@H](O)[C@H]3O)C=CO[C@@H](O[C@@H]3O[C@H](CO)[C@@H](O)[C@H](O)[C@H]3O)[C@H]12 [Rehmannioside D] (compound dose: 10 uM) | 1.05 ± 0.29 | 0.941 ± 0.072 |
| CC1(C)C2CC=C(C=O)C1C2 (single isomer, unassigned; (-)) [(-)-Myrtenal] (compound dose: 10 uM) | 0.988 ± 0.056 | 0.941 ± 0.084 |
| CC(C)=CCC[C@@H](C)CCO [(R)-Citronellol] (compound dose: 10 uM) | 1.029 ± 0.0012 | 0.824 ± 0.11 |

| SMILES | cell viability [1] | kynurenine production [2] |
| --- | --- | --- |
| CC(C)=CCC/C(C)=C/CC/C(C)=C/CC/C=C(\C)CC/C=C(\C)CCC=C(C)C [Squalene] (compound dose: 10 uM) | 0.914 ± 0.13 | 0.887 ± 0.027 |
| C=C(C)[C@H]1CC=C(C)CC1 [(r)-(+)-limonene] (compound dose: 10 uM) | 0.986 ± 0.032 | 0.907 ± 0.04 |
| C=C1[C@H](OC(=O)/C=C(\C)CC)C[C@@H](C(C)C)[C@@H]2[C@@H]([C@@H](C)OC(C)=O)C(=O)C[C@@H]12 [Tussilagone] (compound dose: 10 uM) | 1.01 ± 0.034 | 1.0216 ± 0.00014 |
| CC(C)=CCC/C(C)=C/CO [Geraniol] (compound dose: 10 uM) | 0.998 ± 0.042 | 0.829 ± 0.2 |
| O=C(O)C1=CO[C@@H](O[C@@H]2O[C@H](CO)[C@@H](O)[C@H](O)[C@H]2O)[C@@H]2C(CO)=C[C@H](O)[C@H]12 [Deacetylasperulosidic acid] (compound dose: 10 uM) | 1.01 ± 0.024 | 1.07 ± 0.041 |
| COC(=O)C[C@](O)(CCCC(C)(C)O)C(=O)O[C@@H]1C(OC)=C[C@]23CCCN2CCc2cc4c(cc2[C@H]13)OCO4 [Homoharringtonine] (compound dose: 10 uM) | 0.382 | 0.125 ± 0.08 |
| CC(C)=CCCC(C)CCO (stereo not drawn) [Citronellol] (compound dose: 10 uM) | 1.03 ± 0.057 | 0.845 ± 0.25 |
| C=C1[C@H](OC(=O)C(C)C)[C@@H](O)[C@@H](OC(=O)c2cccnc2)C(C)(C)/C=C/[C@H](C)[C@H](OC(C)=O)[C@@]2(O)C[C@@](C)(OC(C)=O)[C@H](OC(=O)c3ccccc3)[C@@H]2[C@H]1OC(C)=O [Jatrophane 3] (compound dose: 10 uM) | 1.04 ± 0.056 | 0.82 ± 0.18 |
| CC(C)=CCC[C@](C)(O[C@@H]1O[C@H](CO)[C@@H](O)[C@H](O)[C@H]1O)[C@H]1CC[C@]2(C)[C@@H]1[C@H](O)C[C@@H]1[C@@]3(C)CC[C@H](O)C(C)(C)[C@@H]3[C@@H](O)C[C@]12C [Ginsenoside F1] (compound dose: 10 uM) | 0.982 ± 0.05 | 1.13 ± 0.066 |
| O=C1O[C@H]2[C@@H]3OC(=O)c4cc(O)c(O)c(O)c4-c4c(O)c(O)c5oc(=O)c6c(c(O)c(O)c7oc(=O)c4c5c76)-c4c(cc(O)c(O)c4O)C(=O)OC[C@H]3OC(O)[C@@H]2OC(=O)c2cc(O)c(O)c(O)c2-c2c1cc(O)c(O)c2O (mixture of isomers) [Punicalagin] (compound dose: 10 uM) | 1.001 ± 0.0011 | 0.1 ± 0.0087 |
| C[C@@H]1O[C@@H](O[C@H]2[C@H](O[C@H]3CC[C@@]4(C)[C@@H](CC[C@]5(C)[C@@H]4CC=C4[C@@H]6CC(C)(C)CC[C@]6(C(=O)O)CC[C@]45C)[C@]3(C)CO)OC[C@H](O[C@@H]3O[C@H](CO)[C@@H](O)[C@H](O)[C@H]3O)[C@@H]2O)[C@H](O)[C@H](O)[C@H]1O [Pulsatilla saponin D] (compound dose: 10 uM) | 0.145 ± 0.0044 | 0.141 ± 0.07 |
| CC1OC(OC2C(OC3CCC4(C)C(CCC5(C)C4CC=C4C6CC(C)(C)CCC6(C(=O)OC6OC(COC7OC(CO)C(O)C(O)C7O)C(O)C(O)C6O)CCC45C)C3(C)CO)OCC(O)C2O)C(O)C(O)C1O (stereo not drawn) [Dipsacoside B] (compound dose: 10 uM) | 0.976 ± 0.042 | 0.861 ± 0.32 |
| C[C@@H]1CC[C@]2(C(=O)O[C@@H]3O[C@H](CO)[C@@H](O)[C@H](O)[C@H]3O)CC[C@]3(C)C(=CC[C@@H]4[C@@]5(C)CC[C@H](O)[C@](C)(C(=O)O)[C@@H]5CC[C@]43C)[C@@H]2[C@]1(C)O [Ilexsaponin A] (compound dose: 10 uM) | 1.02 ± 0.016 | 0.883 ± 0.013 |
| CC(C)C1=C[C@H]2[C@@H](CC[C@]2(C)O)[C@](C)(O)CC1 [Alismoxide] (compound dose: 10 uM) | 1.01 ± 0.018 | 0.714 ± 0.17 |
| CC(C)=CCC[C@](C)(O[C@@H]1O[C@H](CO)[C@@H](O)[C@H](O)[C@H]1O)[C@H]1CC[C@]2(C)[C@@H]1[C@H](O)C[C@@H]1[C@@]3(C)CC[C@H](O[C@@H]4O[C@H](CO)[C@@H](O)[C@H](O)[C@H]4O[C@@H]4O[C@H](CO)[C@@H](O)[C@H](O)[C@H]4O)C(C)(C)[C@@H]3CC[C@]12C [Ginsenoside Rd] (compound dose: 10 uM) | 1 ± 0.022 | 0.778 ± 0.17 |
| C=CC(C)(O)CCC=C(C)CCC=C(C)C (mixture of isomers) [Nerolidol] (compound dose: 10 uM) | 1.01 ± 0.043 | 0.798 ± 0.2 |
| CC(=O)O[C@]12C[C@H](C)[C@H](OC(=O)/C=C/c3ccccc3)[C@@H]1/C=C(/CO)CC[C@H]1[C@@H](/C=C(\C)C2=O)C1(C)C [Euphorbia factor L22] (compound dose: 10 uM) | 1.11 ± 0.047 | 0.964 ± 0.092 |
| CN1CCC[C@H]1c1cccnc1 [(-)-nicotine] (compound dose: 10 uM) | 0.978 ± 0.08 | 1.04 ± 0.11 |
| C[C@@H]1C(=O)O[C@H]2C[C@@]34[C@H]5C[C@@H](C(C)(C)C)[C@]36[C@@H](OC(=O)[C@@H]6O)O[C@@]4(C(=O)O5)[C@]21O [Ginkgolide A] (compound dose: 10 uM) | 1.03 ± 0.13 | 1.2 ± 0.084 |
